Bioassay records from PubChem BioAssay.
T cruzi growth-1: inhibitors of T. cruzi proliferation; hit rate 5.9% among 77,000; T. cruzi beta-gal in NIH3T3, GalScreen luminescence, 90 h; inhibition, % at 8.34 µM;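 active means mean inhibition above about 93%, with at least 55% of replicates each passing it, limit read from the data, passing the limit was not always enough; inconclusive means only one of those two conditions holds; inactive means neither condition holds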
C diff growth: inhibitors of Clostridium difficile growth; growth activity, negative = inhibition, % at 16 µg/mL (by protocol); AID 1259249; Clostridium difficile clinical isolate growth, OD600, 24 h; hits give low values; hit rate 0.25% among 86,000;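 active means mean growth activity at or below -80% and every replicate also at or below -80%; inconclusive means mean at or below -80% but some replicate above -80%; inactive means mean growth activity above -80%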;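 further: 0% = DMSO wells and -100% = levofloxacin 16 µg/mL wells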
Pf Dd2 growth: inhibitors of Plasmodium falciparum Dd2 growth. activity change, % at 10 µM. hit rate 2.3% among 94,000. AID 1159554. P. falciparum Dd2 growth, SYBR Green, 72 h; hits give low values; in the data active means activity change below about -80%; inconclusive means no clear call, values can overlap the other calls
T cruzi growth-2: Trypanosoma cruzi proliferation inhibition | hit rate 72% among 5,600 | inhibition, % at 8.35 µM | AID 651739 | shares compounds with T cruzi growth-1 | T. cruzi beta-gal in NIH3T3, GalScreen luminescence, 90 h;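 active means mean replicate inhibition above about 95% and at least 55% of replicates individually reaching it, limit read from the data; inconclusive means only one of the two criteria is met; inactive means neither criterion is met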
T cruzi growth-3: Trypanosoma cruzi proliferation inhibition | shares compounds with T cruzi growth-1 | T. cruzi beta-gal in NIH3T3, GalScreen luminescence, 90 h | inhibition, % at 2.09 µM | hit rate 21% among 5,600;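 active means mean inhibition above about 95%, with at least 55% of replicates also reaching it, limit read from the data; inconclusive means meets just one of the two conditions; inactive means meets neither condition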;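 further: plate controls were neutral control median for no effect and positive control median for full effect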
NIH3T3 tox: cytotoxicity in mouse NIH/3T3 fibroblasts; cytotoxicity (signal decrease), % at 8.35 µM; NIH/3T3 viability, CellTiter-Glo ATP luminescence, 90 h; shares compounds with T cruzi growth-1; hit rate 14% among 5,600;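 active means mean signal decrease across replicates above about 35% based on untreated-well scatter, with enough replicates individually passing, limit read from the data; inconclusive means no rule stated though some were filed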;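 further: 0% = median of neutral control wells and 100% = median of positive control wells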
3T3 cytotox 2: cytotoxicity in mouse NIH/3T3 fibroblasts; shares compounds with T cruzi growth-1; NIH/3T3 viability, CellTiter-Glo ATP luminescence, 90 h; inhibition, % at 24.9 µM; hit rate 56% among 5,600; AID 651744;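 active means mean loss of cell viability signal at or above a set limit, and enough replicates individually reaching it; inconclusive means meets only the mean limit or only the replicate share; inactive means meets neither condition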;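 further: 0% = median of neutral control wells and 100% = median of positive control wells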
The depositor's hits bear a star; ? = inconclusive; . = no result given. Compounds with a hit are over-represented: about 6.8% of the library has one in this group of screens.

SMILES	T cruzi growth-1	C diff growth	Pf Dd2 growth	T cruzi growth-2	T cruzi growth-3	NIH3T3 tox	3T3 cytotox 2
C[C@H]1CN([C@@H](C)CO)C(=O)Cc2cc(NC(=O)c3ccncc3)ccc2O[C@H]1CN(C)Cc1ccc(C(=O)Nc2ccccc2N)cc1	78	-4	-45	.	.	.	.
COC(=O)C[C@H]1CC[C@@H]2[C@H](COc3ccc(NC(=O)Nc4ccc(Cl)cc4)cc3C(=O)N2C)O1	53	6	-1	.	.	.	.
CO[C@H]1CN(C)C(=O)c2ccc(NC(=O)C3CC3)cc2OC[C@H](C)N(C(=O)c2cccnc2)C[C@H]1C	-31	.	20	.	.	.	.
C[C@H]1CN([C@@H](C)CO)C(=O)Cc2cc(N(C)C)ccc2O[C@H]1CN(C)Cc1ccc(Oc2ccccc2)cc1	?	-13	-10	106*	114*	19	106*
O=C(C[C@@H]1C[C@@H]2c3cc(NC(=O)Nc4ccccc4)ccc3O[C@@H]2[C@@H](CO)O1)NCc1ccccn1	-7	-1	13	.	.	.	.
COc1cccc(NC(=O)N2C[C@H](O)COC[C@H]3O[C@H](CC(=O)NC4Cc5ccccc5C4)CC[C@@H]32)c1	-38	1	-54	.	.	.	.
C[C@H](CO)N1C[C@H](C)[C@H](CN(C)C(=O)Nc2ccc3c(c2)OCO3)OCCCC[C@H](C)Oc2ccc(NC(=O)Nc3ccccc3)cc2C1=O	114*	-6	9	112*	55	-15	-20
Cc1noc(C)c1NC(=O)N(C)C[C@H]1Oc2ccc(NC(=O)NC(C)C)cc2C(=O)N([C@@H](C)CO)C[C@H]1C	-41	-7	9	.	.	.	.
N#C[C@H]1[C@H](c2ccc(C#Cc3ccc(F)cc3)cc2)[C@H](CO)N1C(=O)C1CC1	114*	-16	-29	102*	76	-13	80*
COc1ccc(S(=O)(=O)Nc2ccc3c(c2)C(=O)N([C@H](C)CO)C[C@@H](C)[C@@H](CN(C)S(=O)(=O)c2cccs2)OCCCC[C@H](C)O3)cc1	100*	-11	-68	90	15	-23	-17
C[C@@H]1CN([C@H](C)CO)C(=O)c2cc(NS(=O)(=O)c3ccc(Cl)cc3)ccc2O[C@@H](C)CCCCO[C@@H]1CN(C)C(=O)CCC(F)(F)F	99*	-10	-36	82	52	16	71*
N#Cc1cccc(-c2ccc([C@H]3[C@H](CO)N4CCCCN(C(=O)Nc5ccc(F)cc5)C[C@@H]34)cc2)c1	102*	35	4	104*	66	21	105*
CCC(=O)Nc1ccc2c(c1)C(=O)N(C)C[C@H](OC)[C@@H](C)CN(C(=O)Cc1ccccn1)[C@H](C)CO2	-72	.	13	.	.	.	.
O=C([C@@H]1[C@@H](CO)[C@@H]2Cn3c(cccc3=O)[C@H]1N2C(=O)CC1CC1)N1CCc2ccccc2C1	.	4	5	.	.	.	.
O=C(CC1CC1)N1CC[C@H]2[C@H](CO)Nc3ccc(-c4ccc(F)cc4)cc3[C@H]21	107*	0	25	108*	103*	-18	17
COc1ccc(S(=O)(=O)N(C)C[C@H]2Oc3c(NC(=O)Nc4ccccc4)cccc3C(=O)N([C@H](C)CO)C[C@H]2C)cc1	49	.	-76	.	.	.	.
O=C(Nc1cc(F)ccc1F)N1[C@@H]2CNC[C@H]1C2c1ccc(/C=C/c2ccccc2)cc1 (stereo partly specified)	.	29	-51	.	.	.	.
C[C@@H]1CN([C@@H](C)CO)C(=O)c2cc(NS(=O)(=O)c3ccc(F)cc3)ccc2O[C@@H](C)CCCCO[C@H]1CN(C)S(=O)(=O)c1ccc(F)cc1	113*	-3	-47	107*	56	6	-1
COc1cccc(C#Cc2ccc3c(c2)[C@@H]2[C@@H](CCN2S(=O)(=O)c2ccccc2)[C@H](CO)N3)c1	.	16	-56	.	.	.	.
OC[C@@H]1[C@H](c2ccccc2)C2(CN(CCC(F)(F)F)C2)N1Cc1cccnc1	.	-3	-8	.	.	.	.
CC(C)NC(=O)N1CCCCN2[C@@H](CO)[C@@H](c3ccc(C#CC4CC4)cc3)[C@@H]2C1	107*	5	10	111*	65	10	49*
Cc1ccc(-c2ccc3c(c2)O[C@@H](CN(C)C(=O)C2CC2)[C@@H](C)CN([C@@H](C)CO)S3(=O)=O)cc1	67	.	-26	.	.	.	.
Cc1noc(C)c1NC(=O)N(C)C[C@H]1Oc2ccc(NS(=O)(=O)c3ccc(Cl)cc3)cc2CC(=O)N([C@@H](C)CO)C[C@@H]1C	24	23	44	.	.	.	.
CCCC#Cc1ccc([C@@H]2[C@@H](CO)N3CCCCN(S(=O)(=O)Cc4ccccc4)C[C@H]23)cc1	94	57	-19	.	.	.	.
C[C@H]1CCCCO[C@@H](CN(C)C(=O)Cc2ccccc2)[C@@H](C)CN([C@@H](C)CO)C(=O)c2cc(NS(=O)(=O)c3ccc(Cl)cc3)ccc2O1	101*	5	-65	109*	80	-23	17
SMILES	T cruzi growth-1	C diff growth	Pf Dd2 growth	T cruzi growth-2	T cruzi growth-3	NIH3T3 tox	3T3 cytotox 2
N#C[C@H]1[C@@H](c2ccc(C#CC3CCCCC3)cc2)[C@H](CO)N1C(=O)Cc1ccccn1	100*	17	-34	101*	104*	-33	81*
CO[C@@H]1CN(C)C(=O)c2ccc(NC(=O)C3CCCC3)cc2OC[C@@H](C)NC[C@H]1C	-25	.	.	.	.	.	.
O=C(C[C@@H]1CC[C@@H]2[C@H](COC[C@H](O)CN2C(=O)Nc2ccc(Cl)cc2)O1)NCCc1ccncc1	99*	57	18	99*	80	10	-3
Cc1cc(C(=O)Nc2cccc3c2O[C@H](CN(C)Cc2ccc(Cl)c(Cl)c2)[C@@H](C)CN([C@H](C)CO)C3=O)n(C)n1	57	-5	-40	.	.	.	.
Cc1ccc(S(=O)(=O)N(C)C[C@@H]2OCCCC[C@@H](C)Oc3ccc(N(C)C)cc3C(=O)N([C@H](C)CO)C[C@H]2C)cc1	50	-4	-16	.	.	.	.
CNC[C@@H]1Oc2ccc(NS(=O)(=O)c3ccc(C)cc3)cc2CC(=O)N([C@@H](C)CO)C[C@@H]1C	54	3	-10	.	.	.	.
COc1ccc2c3c([nH]c2c1)[C@H](CO)N(Cc1ccccc1)CC31CCN(S(=O)(=O)c2ccc(C)cc2)CC1	.	1	-54	.	.	.	.
COc1ccc(S(=O)(=O)Nc2ccc3c(c2)C(=O)N([C@H](C)CO)C[C@H](C)[C@@H](CN(C)C(=O)NC2CCCCC2)OCCCC[C@H](C)O3)cc1	67	9	-27	.	.	.	.
COc1ccc2c3c([nH]c2c1)[C@@H](CO)N(Cc1ccccc1)CC31CCN(C)CC1	.	9	-30	.	.	.	.
CC(C)NC(=O)N1[C@H](C#N)[C@@H](c2ccc(C#CC3CCCCC3)cc2)[C@@H]1CO	96*	-7	-73	96*	113*	-2	105*
C[C@H](CO)N1C[C@H](C)[C@@H](CN(C)Cc2ccc(Oc3ccccc3)cc2)Oc2c(NC(=O)C3CCCCC3)cccc2C1=O	?	.	-35	104*	89	-28	104*
